# In the library only some 4.3% were active in any assay of this set; here they are far more common.
# rCAG RNA binder = binders of r(CAG) RNA repeats, primary screen, biochemical, fluorescence. AID 651821, 2012. actives 1.3% (n = 370,000). r(CAG) RNA repeat, TO-PRO-1 dye displacement fluorescence. inhibition, % at 3 µM;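 active = inhibition above the plate cutoff, the mean of all test compounds on that plate plus 3 SD, cut at about 35% in these data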;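 note: 0% = DMSO alone and 100% = 100 µM mitoxantrone as full dye displacement; higher means more dye released from RNA so lower well fluorescence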
# NadD inh = inhibitors of S. aureus NadD, primary screen, biochemical, colorimetric, uHTS; purified NadD enzyme, colorimetric absorbance read-out; inhibition, % at 20 µM; actives 0.78% (n = 360,000); AID 602399, 2012; in the data active = inhibition above about 26%
# GRIN3A LBD mod = binders of NR3A ligand-binding domain, primary screen, biophysical, differential scanning fluorimetry, uHTS. Tm shift relative to glycine control, % at 25 µM. actives 2.5% (n = 340,000). Glutamate receptor ionotropic, NMDA 3A (GRIN3A) ligand-binding domain. NR3A LBD differential scanning fluorimetry, Tm shift; 0% = protein alone, 100% = glycine-bound protein. AID 1259313, 2017;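 active = melting temperature shift of at least 10% of the positive control shift, at one fixed dose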
# FAS-TE inh = FAS thioesterase domain inhibitors, primary screen, biochemical, fluorescence intensity, uHTS | inhibition, % at 15 µM | Fatty acid synthase (Homo sapiens), P49327 | actives 0.67% (n = 360,000) | AID 602261, 2012 | recombinant FAS-TE, OMFH fluorogenic substrate, fluorescence endpoint;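 active = compounds whose normalised, plate-corrected inhibition of enzyme fluorescence in the single-dose primary screen is 50% or more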;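 note: 0% = DMSO with enzyme and 100% = substrate without enzyme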
# rCAG bind conf = small molecules binding CAG repeat RNA – biochemical, fluorescence, confirmation. shares compounds with rCAG RNA binder. inhibition, % at 3 µM. r(CAG) RNA repeat, TO-PRO-1 dye displacement fluorescence. actives 70% (n = 4,300). AID 652065, 2013;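 active = inhibition above a per-plate cutoff, the mean inhibition of sample wells plus 3 SD, cut at about 35% in these data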;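 note: loss of TO-PRO-1 fluorescence as compound displaces dye from 1x1 AA loop RNA; 0% = DMSO only wells and 100% = 100 µM mitoxantrone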
# dCAG dye counter = displacement of TO-PRO-1 from CAG DNA duplex, counter-screen for rCAG RNA repeat binder project, biochemical, fluorescence, TO-PRO-1 dye, d(CAG) DNA oligo | shares compounds with rCAG RNA binder | d(CAG) DNA oligo TO-PRO-1 dye displacement | inhibition, % at 3 µM | actives 94% (n = 4,300);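 active = inhibition above its plate's cutoff, the mean test-well inhibition plus 3 SD, cut at about 4.8% in these data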;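 note: 0% = DNA dye mix with DMSO and 100% = 100 µM mitoxantrone; hits displace the dye from DNA and so lower well fluorescence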
# Numbers without * were called inactive; . = not tested or not shown.
SMILES,rCAG RNA binder,NadD inh,GRIN3A LBD mod,FAS-TE inh,rCAG bind conf,dCAG dye counter
CC(=O)Nc1ccc(N2Cc3ccccc3C2)cc1,5.9,7.6,-0.1,-2.1,.,.
O=C(N/N=C/c1ccc(O)c([N+](=O)[O-])c1)C1CC1(c1ccccc1)c1ccccc1 (configuration not stated),50.3*,18.0,-9.1,8.1,50.3*,18.8*
COC1C=COC2(C)Oc3c(C)c(O)c4c(O)c(c(CN5CCN(C)CC5)c(O)c4c3C2=O)NC(=O)C(C)=CC=CC(C)C(O)C(C)C(O)C(C)C(OC(C)=O)C1C (configuration not stated),37.3*,18.3,-8.4,-5.0,33.9,7.5*
O=C1Nc2ccc(Br)cc2C12NNc1ccccc1O2 (configuration not stated),61.3*,-1.1,25.2*,22.5,57.9*,47.5*
OC(c1ccccc1)(c1ccccc1)C1CCN(CCCOc2ccc(-c3ccncc3)cc2)CC1,3.7,.,.,.,.,.
O=C(CCN1C(=O)S/C(=C/c2ccccc2)C1=O)Nc1ccc(C(=O)O)c(O)c1,63.2*,-2.8,-8.9,1.4,41.3*,15.0*
O=S(=O)(Nc1cccc(S(=O)(=O)N2CCCCC2)c1)c1ccc(Cl)s1,45.7*,-2.3,-8.1,15.8,34.8*,11.6*
COc1ccccc1C=C1SC(=S)NC1=O,6.6,7.7,-9.5,-4.5,.,.
CCCC[C@H]1C2CC(OC(=O)Nc3ccccc3OC)C(C2)[C@H]2CCCCN21 (some centres not stated),6.4,.,.,.,.,.
N#C/C(=C\c1ccc(Sc2nc3ccccc3[nH]2)o1)c1ccccc1,6.4,4.5,0.5,5.1,.,.
COC(=O)C1CN(Cc2cn(Cc3ccc(Cl)cc3)nn2)CCS(=O)(=O)N1Cc1ccc(Cl)cc1 (configuration not stated),5.4,.,.,.,.,.
Cc1ccccc1NC(=O)CCS(=O)(=O)c1ccccc1,3.1,.,.,.,.,.
Cc1cc(NC(=S)N(Cc2ccc(Br)cc2)Cc2ccc(C(=O)O)cc2)ccc1Cl,75.1*,13.7,2.0,44.6,82.1*,48.2*
Cc1cc(NS(=O)(=O)c2ccc(NC(=O)CCCOc3ccc(Cl)cc3)cc2)no1,50.4*,-1.0,-3.6,-5.5,33.7,10.2*
O=C(/C=C/c1ccc(Br)cc1)Nc1ccc(S(=O)(=O)Nc2ncccn2)cc1,37.8*,3.5,-1.3,0.4,24.0,5.9*
O=S(=O)(/N=C(/Nc1nc2ccccc2s1)c1ccccc1)c1ccc(F)cc1,38.0*,2.8,-1.0,-0.8,30.7,6.6*
Cc1cc(Nc2cccc(Cl)c2)nc(-c2ccccc2O)n1,36.4*,-2.3,36.6*,34.5,23.8,10.0*
Nc1nc2c(-c3ccc([N+](=O)[O-])cc3)nnn2c2ccccc12,3.5,.,.,.,.,.
O=c1[nH]c2ccc(S(=O)(=O)N3CCC(Cc4ccccc4)CC3)cc2o1,47.8*,2.7,-3.2,-8.0,46.0*,14.2*
CC(=O)NS(=O)(=O)c1ccc(NC(=O)c2ccc(NC(=O)c3cccs3)cc2)cc1,3.4,4.4,3.7,-5.1,.,.
Cc1cc(Cl)nc(-c2ccccc2O)n1,-2.2,-2.0,0.5,6.3,.,.
COC(=O)NC(NC(=S)Nc1cccc(C)c1)C(Cl)(Cl)Cl (configuration not stated),1.2,0.1,-16.4,9.9,.,.
Cc1cccc(OC(C)CCN2CCC(C(O)(c3ccccc3)c3ccccc3)CC2)c1 (configuration not stated),2.1,.,.,.,.,.
O=C(NCc1ccccc1)c1sc(=S)n2c1[nH]c(=O)c1ccccc12,47.0*,17.3,11.7*,45.4,83.4*,49.7*
C/C(=N/NC(=O)c1sc(NS(=O)(=O)c2ccccc2)nc1C)c1sc(N)nc1C,79.0*,-1.0,1.4,-3.0,10.0,3.3
SMILES,rCAG RNA binder,NadD inh,GRIN3A LBD mod,FAS-TE inh,rCAG bind conf,dCAG dye counter
CCOC(=O)c1sc(N2C(=O)C(O)=C(C(=O)c3ccco3)C2c2cccc(Cl)c2)nc1C (configuration not stated),74.0*,13.3,.,12.1,56.7*,18.6*
COc1ccc(-c2cc(C(=O)OC(C)C(=O)Nc3c(C)n(C)n(-c4ccccc4)c3=O)c3ccccc3n2)cc1 (configuration not stated),1.7,1.0,-2.8,-7.4,.,.
O=C(CCN1C(=O)S/C(=C\c2ccc(F)cc2)C1=O)Nc1ccc(C(=O)O)c(O)c1,68.5*,-6.0,0.7,3.2,43.2*,11.4*
CCOC(=O)c1ccc(NC(=O)CC2S/C(=N/N=C/c3c[nH]c4ccccc34)NC2=O)cc1 (configuration not stated),78.2*,15.0,29.1*,-4.2,84.7*,47.5*
O=C(O)CCC(=O)N1N=C(c2cccs2)CC1c1cn(-c2ccccc2)nc1-c1ccccc1 (configuration not stated),53.8*,9.5,-0.9,-3.4,60.6*,19.1*
CC(COc1cc(F)cc(C#N)c1)CN1CCC(C(O)(c2ccccc2)c2ccccc2)CC1 (configuration not stated),-2.0,.,.,.,.,.
CC(=O)Oc1cc2c(s1)CCN(C(C(=O)C1CC1)c1ccccc1F)C2 (configuration not stated),17.0,.,.,.,.,.
Cc1ccc(C(=O)NC2CCCCN(C)C2=O)c(C)c1 (configuration not stated),1.4,.,.,.,.,.
C[C@@H]1CCCN1c1ccc2c(c1)O[C@H]1CCN(C1)S2(=O)=O,2.3,.,.,.,.,.
N#Cc1ccc(NC(=O)OC2CC3CC2[C@H]2CCCCN2[C@H]3Cc2ccccc2)cc1 (some centres not stated),7.4,.,.,.,.,.
COc1ncc(-c2cc(C(C)=O)c3n(c2=O)CCC3)c(OC)n1,2.5,.,.,.,.,.
COc1ccc(/C=N\NC(=O)c2cc(O)c(O)c(O)c2)cc1CN1CCN(c2ccc(F)cc2)CC1,41.4*,40.7*,0.2,-12.1,44.8*,19.9*
NS(=O)(=O)c1ccc(Nc2nc(-c3cccc([N+](=O)[O-])c3)cs2)cc1,35.7*,19.7,16.5*,23.5,22.6,17.0*
CCCCCN1CCCCC(NC(=O)c2ccccc2C)C1=O (configuration not stated),2.1,.,.,.,.,.
COc1cc(NC(=O)c2cccs2)cc(OC)c1,1.7,-7.1,5.7,-6.5,.,.
COC(=O)[C@]1(C)CN(C(=O)OC(C)(C)C)C2=C1C(=O)C[C@](C)(C(=O)OC(C)(C)C)C2,-1.0,.,.,.,.,.
CCOc1ccc(N(CC(=O)Nc2c(C)n(C)n(-c3ccccc3)c2=O)S(=O)(=O)c2cc(OC)ccc2OC)cc1,8.2,.,.,.,.,.
Cc1ccsc1/C=C1\SC(=S)N(CC2CCCO2)C1=O (configuration not stated),35.9*,-9.5,0.8,25.2,3.1,1.9
O=C(CN(Cc1ccccc1Cl)S(=O)(=O)c1ccc(Cl)cc1)N/N=C/c1ccc(C(=O)O)cc1,70.6*,5.4,-9.3,40.8,55.0*,19.9*
NS(=O)(=O)c1ccc(Nc2nc(-c3ccc4ccccc4c3)cs2)cc1,52.2*,23.9,24.6*,26.8,36.3*,19.9*
Cc1cc(N/N=C/c2ccccc2O)nc(N2CCOCC2)n1,0.7,-5.1,-7.6,11.7,.,.

# Screening data from PubChem.
